# PubChem BioAssay
# Active and inactive are the calls of the source. Unless noted, no rule for the calls is given here.
# How the values were obtained:
# [1] = test system: Wnt5a (protein binding on small-molecule microarray); test: small molecules binding Wnt5a protein – biophysical, small-molecule microarray, 635/667 nm fluorescence, primary screen (AID 1142); conditions: 635 nm fluorescence, higher = more signal;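 also: fluorescence read at 667 nm with signal to noise per printed feature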
# [2] = ATP-based viability of Huh7 replicon cells – cell-based, CellTiter-Glo luminescence, basal, 48 h, cytotoxicity control for HCV replication inhibitor project, primary screen (AID 1143); conditions: higher = more signal, called active from +8 up or from −8 down;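 also: Huh7 hepatoma cells carrying a hepatitis C replication reporter with no stimulus; test concentration not given here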
# [3] = Pseudomonas biofilm growth suppression – PAO1 strain, BacTiter-Glo luminescence, LB-PBS, primary screen (AID 1144); conditions: P. aeruginosa PAO1 biofilm, 12 h, higher = more signal
# [4] = basal CRE-LacZ reporter activity in PC12 – cell-based, unstimulated, primary screen (AID 1145); conditions: no forskolin, luminescence, 4.5 h, higher = more signal, called active from +8 up or from −8 down
# [5] = forskolin-driven CRE-LacZ activity in PC12 – cell-based, CRE-LacZ reporter, forskolin-stimulated, primary screen (AID 1146); conditions: luminescence, 4.5 h, higher = more signal, called active from +8 up or from −8 down;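 also: PC12 cells with 6xCRE LacZ reporter stimulated by forskolin 10 µM; beta-galactosidase reporter signal reflecting CREB driven transcription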
# [6] = target: Streptavidin (Streptomyces avidinii) (UniProt P22629); test: compounds binding control protein streptavidin – biophysical, small-molecule microarray, 635/667 nm fluorescence, artefact control for SMM compound annotation, primary screen (AID 1147); conditions: higher = more signal;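 also: signal reflects streptavidin binding to arrayed compounds as a control protein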
# Sequence of Streptavidin (Streptomyces avidinii) (P22629 whole entry, looked up): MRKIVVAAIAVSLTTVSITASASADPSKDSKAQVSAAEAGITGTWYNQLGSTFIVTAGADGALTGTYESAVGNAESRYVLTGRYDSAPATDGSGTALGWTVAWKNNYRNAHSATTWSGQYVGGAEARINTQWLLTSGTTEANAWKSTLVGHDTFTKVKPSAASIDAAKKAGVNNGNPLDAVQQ
# [7] = probe aInhba binding on compound microarray – biochemical, small-molecule microarray, 635/667 nm fluorescence, primary screen (AID 1148); conditions: higher = more signal;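 also: score merges 667nm spot fluorescence with signal-to-noise for antibody binding to printed compounds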
# Torsin-1A (Homo sapiens) [8] = target: Torsin-1A (Homo sapiens) (UniProt O14656); test: TOR1A wild-type binding on microarray – cell lysate, small-molecule microarray, lysate, 635/667 nm, primary screen (AID 1149); conditions: COS7 hTOR1A-WT lysate, 635 nm fluorescence, higher = more signal
# Sequence of Torsin-1A (Homo sapiens) (O14656 whole entry, looked up): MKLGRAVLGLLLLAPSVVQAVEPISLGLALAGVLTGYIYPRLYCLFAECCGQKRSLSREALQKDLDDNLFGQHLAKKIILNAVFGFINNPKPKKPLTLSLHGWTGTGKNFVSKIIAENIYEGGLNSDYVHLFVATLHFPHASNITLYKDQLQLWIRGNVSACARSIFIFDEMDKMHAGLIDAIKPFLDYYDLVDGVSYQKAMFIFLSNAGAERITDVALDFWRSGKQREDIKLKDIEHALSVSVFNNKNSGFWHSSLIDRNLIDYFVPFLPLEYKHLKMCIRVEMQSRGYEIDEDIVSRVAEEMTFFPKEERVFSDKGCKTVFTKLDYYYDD
# Torsin-1A (Homo sapiens) [9] = target: Torsin-1A (Homo sapiens) (UniProt O14656); test: torsin A mutant lysate binding on microarrays – cell lysate, small-molecule microarray, COS7 lysate, 635/667 nm fluorescence, primary screen (AID 1150); conditions: COS7 hTOR1A mutant lysate, 635 nm fluorescence, higher = more signal;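 also: score pools 667 nm emission and signal to noise measuring lysate protein binding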
# [10] = test system: Sonic hedgehog protein (Shh); test: Sonic hedgehog microarray binding compounds – biochemical, small-molecule microarray, 635/667 nm fluorescence, primary screen (AID 1151); conditions: 635 nm fluorescence, higher = more signal;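 also: Shh protein binding to compounds spotted on small-molecule microarray slides; score combines spot fluorescence intensity with signal-to-noise across triplicate slides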
# [11] = optical density shifts of acrAB sulA E. coli – strain DRC41, OD650, 48 h, E. coli filamentation inducer project, primary screen (AID 1152); conditions: higher = more signal, called active from +8 up or from −8 down;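 also: E. coli MC1000 strain DRC41 lacking acrAB efflux pump and sulA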
# [12] = probe aLefty1 binding on compound microarray – biochemical, small-molecule microarray, 635/667 nm fluorescence, primary screen (AID 1153); conditions: higher = more signal;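 also: score merges spot fluorescence with signal-to-noise ratio from the scanned slide images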
# [13] = plasmodial surface anion channel blockers, osmotic lysis – cell-based, P. falciparum Indochina, OD700, 1 h, primary screen (AID 1154); conditions: P. falciparum Indochina infected RBC osmotic lysis, higher = more signal, called active from +8 up or from −8 down
# [14] = plasmodial surface anion channel blockers, osmotic lysis – cell-based, P. falciparum Indochina, OD700, 2 h, primary screen (AID 1155);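 also: lysis reports solute entry through the parasite surface anion channel PSAC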; conditions: P. falciparum Indochina infected erythrocytes, higher = more signal, called active from +8 up or from −8 down
# [15] = changes in parasitized red cell lysis, either direction – P. falciparum Indochina, OD700, 3 h, PSAC antagonist project, primary screen (AID 1156); conditions: P. falciparum-infected erythrocytes, osmotic lysis, higher = more signal, called active from +8 up or from −8 down
# [16] = plasmodial surface anion channel blockers, osmotic lysis – cell-based, P. falciparum Indochina, OD700, 18 h, primary screen (AID 1157); conditions: P. falciparum Indochina infected erythrocytes, osmotic lysis OD700, 18 h; higher = more signal, called active from +8 up or from −8 down
# [17] = S6 kinase pathway phospho-S6 level changes – cell-based, A549, cytoblot, luminescence, serum-stimulated, primary screen (AID 1158); conditions: 5 h, higher = more signal;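 also: serum-stimulated A549 lung adenocarcinoma cells; signal is phosphorylated S6 detected by cytoblot immunostaining with HRP secondary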
# [18] = target: NADPH oxidase 2 (Homo sapiens) (UniProt P04839); test: compounds shifting NOX2 Amplex Red fluorescence – cell-based, HEK293-NOX2, PMA-stimulated, NOX inhibitor project, primary screen (AID 1159); conditions: 45 min, higher = more signal, called active from +8 up or from −8 down; also: test concentration not given here
# Sequence of NADPH oxidase 2 (Homo sapiens) (P04839 whole entry, looked up): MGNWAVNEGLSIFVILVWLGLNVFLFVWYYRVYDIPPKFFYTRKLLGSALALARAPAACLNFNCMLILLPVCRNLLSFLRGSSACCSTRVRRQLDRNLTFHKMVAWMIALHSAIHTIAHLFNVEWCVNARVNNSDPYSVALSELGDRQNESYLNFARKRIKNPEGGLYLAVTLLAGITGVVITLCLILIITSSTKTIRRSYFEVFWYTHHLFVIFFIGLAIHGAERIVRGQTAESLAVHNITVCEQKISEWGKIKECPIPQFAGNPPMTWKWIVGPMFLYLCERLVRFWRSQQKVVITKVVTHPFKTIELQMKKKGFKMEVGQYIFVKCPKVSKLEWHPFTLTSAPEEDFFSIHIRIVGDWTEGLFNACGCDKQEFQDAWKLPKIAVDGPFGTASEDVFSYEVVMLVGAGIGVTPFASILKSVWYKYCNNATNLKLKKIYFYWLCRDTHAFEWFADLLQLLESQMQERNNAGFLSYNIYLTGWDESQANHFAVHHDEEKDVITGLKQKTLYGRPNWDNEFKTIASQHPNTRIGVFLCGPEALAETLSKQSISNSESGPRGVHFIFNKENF
# [19] = target: NADPH oxidase 4 (Homo sapiens) (UniProt Q9NPH5); test: compounds shifting NOX4 Amplex Red fluorescence – cell-based, HEK293-NOX4, tetracycline-induced, NOX inhibitor project, primary screen (AID 1160); conditions: HEK293-NOX4, Amplex Red H2O2 fluorescence, 45 min; higher = more signal, called active from +8 up or from −8 down
# Sequence of NADPH oxidase 4 (Homo sapiens) (Q9NPH5 whole entry, looked up): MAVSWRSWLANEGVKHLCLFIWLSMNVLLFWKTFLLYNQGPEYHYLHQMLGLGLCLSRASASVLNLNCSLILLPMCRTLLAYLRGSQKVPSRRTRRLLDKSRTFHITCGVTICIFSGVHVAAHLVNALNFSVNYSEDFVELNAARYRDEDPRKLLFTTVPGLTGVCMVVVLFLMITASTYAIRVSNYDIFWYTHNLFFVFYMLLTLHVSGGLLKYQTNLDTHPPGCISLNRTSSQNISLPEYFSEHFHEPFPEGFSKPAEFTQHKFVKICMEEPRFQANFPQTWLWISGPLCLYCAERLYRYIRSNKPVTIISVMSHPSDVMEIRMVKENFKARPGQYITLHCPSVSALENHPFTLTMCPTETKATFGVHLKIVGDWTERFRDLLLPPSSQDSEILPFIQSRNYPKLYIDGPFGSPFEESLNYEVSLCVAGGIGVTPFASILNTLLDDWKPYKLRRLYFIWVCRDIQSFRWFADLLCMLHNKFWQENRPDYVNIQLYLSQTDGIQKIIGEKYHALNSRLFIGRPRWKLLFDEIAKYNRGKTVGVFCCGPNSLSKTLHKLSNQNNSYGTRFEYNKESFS
# [20] = target: NADPH oxidase 5 (Homo sapiens) (UniProt Q96PH1); test: compounds shifting NOX5 Amplex Red fluorescence – cell-based, HEK293-NOX5, NOX inhibitor project, primary screen (AID 1161); conditions: HEK293-NOX5, ionomycin, 45 min, higher = more signal
# Sequence of NADPH oxidase 5 (Homo sapiens) (Q96PH1 whole entry, looked up): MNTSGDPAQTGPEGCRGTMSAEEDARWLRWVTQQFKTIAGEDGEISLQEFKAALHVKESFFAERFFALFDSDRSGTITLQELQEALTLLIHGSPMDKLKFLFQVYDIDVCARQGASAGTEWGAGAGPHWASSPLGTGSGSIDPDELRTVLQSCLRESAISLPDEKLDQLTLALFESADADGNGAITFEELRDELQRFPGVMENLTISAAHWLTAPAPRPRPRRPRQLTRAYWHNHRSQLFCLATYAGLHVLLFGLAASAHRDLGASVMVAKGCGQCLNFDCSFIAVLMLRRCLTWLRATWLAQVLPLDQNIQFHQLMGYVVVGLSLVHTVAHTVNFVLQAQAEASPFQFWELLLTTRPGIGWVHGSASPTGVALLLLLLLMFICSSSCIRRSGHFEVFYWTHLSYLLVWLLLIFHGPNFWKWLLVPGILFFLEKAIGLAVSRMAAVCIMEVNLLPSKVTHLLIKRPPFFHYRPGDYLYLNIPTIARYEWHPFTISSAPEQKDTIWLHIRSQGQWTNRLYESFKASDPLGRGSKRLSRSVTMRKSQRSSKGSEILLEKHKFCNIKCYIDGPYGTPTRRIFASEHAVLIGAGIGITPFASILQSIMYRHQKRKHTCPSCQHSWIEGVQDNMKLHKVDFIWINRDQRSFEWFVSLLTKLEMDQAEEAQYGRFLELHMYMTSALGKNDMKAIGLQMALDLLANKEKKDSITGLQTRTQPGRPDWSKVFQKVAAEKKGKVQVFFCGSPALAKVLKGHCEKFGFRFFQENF
Compound,composite z-score [1],z-score [2],z-score [3],z-score [4],z-score [5],composite z-score [6],composite z-score [7],composite z-score (Torsin-1A (Homo sapiens) [8]),composite z-score (Torsin-1A (Homo sapiens) [9]),composite z-score [10],z-score [11],composite z-score [12],z-score [13],z-score [14],z-score [15],z-score [16],z-score [17],z-score [18],z-score [19],z-score [20]
C[C@@H]1C=CCC(=O)OC[C@H]2O[C@@H](C=C[C@@H]2O)[C@H](C)C=CCC(=O)OC1,0.0051,-1.05 (inactive),-1.11 (inactive),0.344 (inactive),-0.812 (inactive),-0.224,-0.206,2.73,1.98,2.16,0.625 (inactive),-0.106,0.119 (inactive),-1.48 (inactive),-0.71 (inactive),-2.02 (inactive),1.61,-0.601 (inactive),0.346 (inactive),0.58
CCOC(=O)[C@H](Cc1ccccc1)NC(=O)OC1CC(CCC2CC(CC)=NO2)OC2(CCCC(COC(=O)NCCC(C)C)O2)C1 (stereo not given in full),0.0453,-0.24 (inactive),0.636 (inactive),0.105 (inactive),0.703 (inactive),0.851,-0.154,-0.182,0.225,0.135,-0.0799 (inactive),-0.101,3.14 (inactive),-0.0787 (inactive),-0.648 (inactive),-0.39 (inactive),-0.459,-0.405 (inactive),0.109 (inactive),1.04
CC(C)CON=C1C[C@@H](O)[C@@H](O)[C@@H]2[C@@H]3C(=O)N(C4CCCCC4)C(=O)[C@@H]3CC[C@H]12,0.298,0.0498 (inactive),-0.52 (inactive),1.7 (inactive),-0.061 (inactive),0.451,0.125,0.792,0.375,0.72,0.539 (inactive),-0.101,-0.172 (inactive),0.193 (inactive),0.168 (inactive),0.0575 (inactive),-0.545,-0.671 (inactive),-0.118 (inactive),-0.246
COC(=O)[C@H](C)NC(=O)CCC1CC(OC(=O)NCCc2ccc(F)cc2)CC2(CCCC(COC(=O)NCc3cccc(C(F)(F)F)c3)O2)O1 (stereo not given in full),0.116,-0.382 (inactive),0.198 (inactive),0.0178 (inactive),0.144 (inactive),0.213,-0.242,0.818,0.0548,1.09,0.419 (inactive),-0.181,9.11 (active),0.445 (inactive),-0.45 (inactive),0.125 (inactive),-0.416,1.23 (inactive),-1.65 (inactive),-1.14
